Measurements published in PubChem BioAssay.
For some assays here: Entries with a potency or affinity are not part of this list. Activity calls are given as the source filed them. Unless noted, no rule for the calls is given here.

What was measured:
[1] = antimalarial activity against Dd2 strain (AID 2302;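 active = growth inhibition above 50% at the single 2 µM test dose, taken to imply half-maximal potency below 2 µM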;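 also: 0% = DMSO untreated growth and 100% = chloroquine plus artemisinin killed control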); conditions: P. falciparum Dd2 in RBCs, LDH growth readout, 72 h; at 2 µM; active compounds read high
[2] = HepG2 cytotoxicity, primary screen, cytotoxicity control for P. falciparum antimalarial project, cell-based, ATP luminescence (AID 2303;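 active = inhibition above 50%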;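 also: 0% = DMSO wells and 100% = digitonin-killed cells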); conditions: HepG2 viability, 24-48 h, at 10 µM, active compounds read high
[3] = target: L-lactate dehydrogenase (Plasmodium falciparum (isolate CDC / Honduras)) (UniProt Q27743); experiment: PfLDH activity inhibition – cell lysate, 3D7 strain, counter-screen for P. falciparum growth inhibition project (AID 2304);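 also: 0% = vehicle and 100% = reference inhibitor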; conditions: P. falciparum 3D7 crude extract, LDH APAD/NBT absorbance; at 2 µM; active compounds read high
Sequence of L-lactate dehydrogenase (Plasmodium falciparum (isolate CDC / Honduras)) (Q27743 whole entry, looked up): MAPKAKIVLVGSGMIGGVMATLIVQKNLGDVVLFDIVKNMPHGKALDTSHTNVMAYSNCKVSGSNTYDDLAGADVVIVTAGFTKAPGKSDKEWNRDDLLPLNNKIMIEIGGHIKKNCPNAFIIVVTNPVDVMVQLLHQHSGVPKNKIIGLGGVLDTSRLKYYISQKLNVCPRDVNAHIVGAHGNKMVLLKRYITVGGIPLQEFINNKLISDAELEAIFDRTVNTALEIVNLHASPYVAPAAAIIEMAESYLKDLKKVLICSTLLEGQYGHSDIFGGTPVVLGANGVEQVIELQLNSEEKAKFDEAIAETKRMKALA

[4] = inhibition of 3D7 malaria parasite growth – strain 3D7 (AID 2306);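 also: 0% = DMSO wells and 100% = chloroquine plus artemisinin control wells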; conditions: P. falciparum 3D7 erythrocytic growth, LDH absorbance, 72 h; at 2 µM; active compounds read high
[5] = target: Calcium-dependent protein kinase 1 (Plasmodium falciparum (isolate 3D7)) (UniProt P62344); experiment: PfCDPK1 kinase inhibitors, biochemical, TCAMS library (AID 1159585; cut-off not given, nearly all actives have IC50 up to about 0.98 µM;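 also: inhibitors leave more ATP so luminescence rises with inhibition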); conditions: recombinant PfCDPK1, Kinase-Glo ATP depletion luminescence
Sequence of Calcium-dependent protein kinase 1 (Plasmodium falciparum (isolate 3D7)) (P62344 whole entry, looked up): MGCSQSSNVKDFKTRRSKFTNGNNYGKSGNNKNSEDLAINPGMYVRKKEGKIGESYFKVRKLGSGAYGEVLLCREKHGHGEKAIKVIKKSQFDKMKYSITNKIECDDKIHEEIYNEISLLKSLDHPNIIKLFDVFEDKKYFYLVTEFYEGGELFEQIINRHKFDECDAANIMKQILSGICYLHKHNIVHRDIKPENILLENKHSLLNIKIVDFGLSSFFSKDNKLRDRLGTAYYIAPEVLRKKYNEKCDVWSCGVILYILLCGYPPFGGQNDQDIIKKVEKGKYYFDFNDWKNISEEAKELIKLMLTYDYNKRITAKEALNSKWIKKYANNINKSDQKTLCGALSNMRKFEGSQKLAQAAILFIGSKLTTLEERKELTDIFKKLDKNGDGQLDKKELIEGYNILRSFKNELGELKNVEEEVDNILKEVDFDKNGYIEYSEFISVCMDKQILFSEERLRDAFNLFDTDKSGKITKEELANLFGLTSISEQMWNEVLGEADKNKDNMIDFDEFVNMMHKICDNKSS

[6] = target: Plasmodium falciparum protein kinase 6 (PK6, PF3D7_1337100) (UniProt Q8IDW1); experiment: PfPK6 kinase inhibitors, biochemical, TCAMS library (AID 1159586); conditions: recombinant PfPK6, Kinase-Glo ATP depletion luminescence
Sequence of Plasmodium falciparum protein kinase 6 (PK6, PF3D7_1337100) (Q8IDW1 1-305): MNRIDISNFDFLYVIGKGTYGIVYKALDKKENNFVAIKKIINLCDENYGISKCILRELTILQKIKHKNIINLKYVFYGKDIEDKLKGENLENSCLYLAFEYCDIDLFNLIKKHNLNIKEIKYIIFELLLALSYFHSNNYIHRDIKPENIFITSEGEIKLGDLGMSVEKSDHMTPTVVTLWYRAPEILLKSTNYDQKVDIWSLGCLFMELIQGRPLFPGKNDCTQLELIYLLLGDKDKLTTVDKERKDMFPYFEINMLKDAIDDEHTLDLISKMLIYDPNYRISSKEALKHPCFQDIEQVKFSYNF

[7] = target: Protein kinase 7 (PK7), Plasmodium falciparum 3D7 (PF3D7_0213400) (UniProt Q7YTF7); experiment: inhibition of Plasmodium PK7 catalytic activity – biochemical, TCAMS antimalarial set, Kinase-Glo luminescence (AID 1159587); conditions: recombinant PfPK7, Kinase-Glo ATP depletion luminescence
Sequence of Protein kinase 7 (PK7), Plasmodium falciparum 3D7 (PF3D7_0213400) (Q7YTF7 1-343): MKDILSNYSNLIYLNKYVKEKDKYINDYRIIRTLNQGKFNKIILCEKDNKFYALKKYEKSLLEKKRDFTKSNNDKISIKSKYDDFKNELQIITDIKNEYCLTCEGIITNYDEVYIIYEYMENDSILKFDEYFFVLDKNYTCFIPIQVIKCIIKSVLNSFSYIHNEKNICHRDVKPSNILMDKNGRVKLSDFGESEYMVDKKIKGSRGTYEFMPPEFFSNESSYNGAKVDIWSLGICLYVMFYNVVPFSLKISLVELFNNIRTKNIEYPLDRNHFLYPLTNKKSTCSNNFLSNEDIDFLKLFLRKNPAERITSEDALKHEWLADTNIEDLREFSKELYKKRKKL

[8] = target: Calcium-dependent protein kinase 4 (Plasmodium falciparum (isolate 3D7)) (UniProt Q8IBS5); experiment: PfCDPK4 kinase inhibitors, biochemical, TCAMS library (AID 1159588; cut-off not given, nearly all actives have IC50 up to about 0.91 µM); conditions: recombinant PfCDPK4, Kinase-Glo ATP depletion luminescence
Sequence of Calcium-dependent protein kinase 4 (Plasmodium falciparum (isolate 3D7)) (Q8IBS5 whole entry, looked up): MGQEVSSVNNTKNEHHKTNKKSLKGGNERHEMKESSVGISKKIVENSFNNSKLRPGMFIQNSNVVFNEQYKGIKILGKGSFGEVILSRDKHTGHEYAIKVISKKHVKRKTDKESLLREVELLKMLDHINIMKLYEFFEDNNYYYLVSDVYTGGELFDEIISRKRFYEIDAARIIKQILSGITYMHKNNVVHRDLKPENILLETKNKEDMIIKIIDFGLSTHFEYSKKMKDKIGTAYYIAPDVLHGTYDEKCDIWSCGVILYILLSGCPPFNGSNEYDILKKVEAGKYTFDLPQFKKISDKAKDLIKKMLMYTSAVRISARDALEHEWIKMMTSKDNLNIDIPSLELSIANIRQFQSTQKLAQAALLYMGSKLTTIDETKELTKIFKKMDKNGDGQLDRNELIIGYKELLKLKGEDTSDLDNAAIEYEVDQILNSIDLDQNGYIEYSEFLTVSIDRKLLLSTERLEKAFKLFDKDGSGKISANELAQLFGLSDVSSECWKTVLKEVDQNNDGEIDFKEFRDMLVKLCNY

CC(C)Cc1cn(-c2nc(-c3nc4ccccc4[nH]3)cs2)c2cc(Cl)ccc12
active: growth inhibition [1] 68% | growth inhibition [4] 99%
inactive: inhibition [2] 9% | inhibition [3] -3% | outcome [5] | outcome [6] | outcome [7] | outcome [8]

Cc1ccc(CNC(=O)[C@H](CCCN)Nc2nc(Nc3ccccc3)ncc2C)cc1
active: growth inhibition [4] 97%
inactive: growth inhibition [1] -4% | inhibition [2] -1% | inhibition [3] -2% | outcome [5] | outcome [6] | outcome [7] | outcome [8]

Cn1cncc1-c1ccc2ncnc(Nc3ccc4c(cnn4Cc4ccccc4)c3)c2c1
active: growth inhibition [1] 99% | growth inhibition [4] 100%
inactive: inhibition [2] 1% | inhibition [3] -3% | outcome [5] | outcome [6] | outcome [7] | outcome [8]

CC1=C(C(=O)Nc2ccc(Cl)cc2)C(c2ccncc2)n2nc(C(F)(F)F)nc2N1 (stereo not given)
inactive: growth inhibition [1] 49% | inhibition [2] 25% | inhibition [3] -5% | outcome [5] | outcome [6] | outcome [7] | outcome [8]
active: growth inhibition [4] 87%

COc1ccc2c(NCCc3ccccc3)cc(-c3ccccc3)nc2c1
inactive: growth inhibition [1] 1% | inhibition [2] 13% | inhibition [3] 2% | outcome [5] | outcome [6] | outcome [7] | outcome [8]
active: growth inhibition [4] 98%

Cc1cc(N2CCCC2)nc(Nc2ccc(NC(=O)Nc3ccccc3)cc2)n1
inactive: inhibition [2] 35% | inhibition [3] 1% | outcome [5] | outcome [6] | outcome [7] | outcome [8]
active: growth inhibition [1] 100% | growth inhibition [4] 99%

N#Cc1ccc(NC(=NCCc2c[nH]c3ccccc23)Nc2ccc(-c3ccccc3)cc2)c(O)c1
active: growth inhibition [1] 75% | growth inhibition [4] 96%
inactive: inhibition [2] 6% | inhibition [3] 6% | outcome [5] | outcome [6] | outcome [7] | outcome [8]

CCCNCc1ccc(-c2ccc(CN(CCOC)C(=O)c3nn(-c4ccccc4)nc3C)cc2)nc1
active: growth inhibition [1] 71% | growth inhibition [4] 99%
inactive: inhibition [2] 18% | inhibition [3] 3% | outcome [5] | outcome [6] | outcome [7] | outcome [8]

NC1=NCN(OCc2ccc(Cl)c(Cl)c2)C(N)=N1
active: growth inhibition [4] 95%
inactive: growth inhibition [1] 4% | inhibition [2] 14% | inhibition [3] -3% | outcome [5] | outcome [6] | outcome [7] | outcome [8]

CC(C)C[C@@H](CNC[C@H](CC(C)C)NC(=O)OC(C)(C)C)NC(=O)OC(C)(C)C
inactive: inhibition [2] 4% | inhibition [3] 1% | outcome [5] | outcome [6] | outcome [7] | outcome [8]
active: growth inhibition [1] 58% | growth inhibition [4] 88%

CCN(CCCN1CCCCC1)c1cc(C)nc(Nc2cccc(OC(F)(F)F)c2)n1
active: growth inhibition [1] 99% | growth inhibition [4] 102%
inactive: inhibition [2] 32% | inhibition [3] -2% | outcome [5] | outcome [6] | outcome [7] | outcome [8]

Cc1cccc2[nH]c(-c3cccc(-c4cccc(NC(=O)CC5NC(=O)c6ccccc65)c4)c3)nc12 (stereo not given)
inactive: growth inhibition [1] 49% | inhibition [2] 8% | inhibition [3] -1% | outcome [5] | outcome [6] | outcome [7] | outcome [8]
active: growth inhibition [4] 92%

Cc1cc(NCCC(=O)Nc2ccccc2)nc(NCC2CCCCC2)n1
inactive: inhibition [2] 14% | inhibition [3] 3% | outcome [5] | outcome [6] | outcome [7] | outcome [8]
active: growth inhibition [1] 62% | growth inhibition [4] 100%

COc1cc(CCOc2c(C)nc(N)nc2N)cc(OC)c1OC
inactive: growth inhibition [1] -3% | inhibition [3] 4% | outcome [5] | outcome [6] | outcome [7] | outcome [8]
active: inhibition [2] 59% | growth inhibition [4] 93%

CC(C)C(=O)NC(c1cccs1)c1cc(Cl)c2cccnc2c1O (stereo not given)
inactive: inhibition [2] 23% | inhibition [3] -2% | outcome [5] | outcome [6] | outcome [7] | outcome [8]
active: growth inhibition [1] 91% | growth inhibition [4] 91%

CCCC1N=C(N)N=C(N)N1c1ccc(C)cc1 (stereo not given)
inactive: growth inhibition [1] 2% | inhibition [2] 1% | inhibition [3] -3% | outcome [5] | outcome [6] | outcome [7] | outcome [8]
active: growth inhibition [4] 94%

COc1ccc(-c2ccc(NC(=O)c3ccc(C#N)cc3)cc2)cc1CN1CCCN(C)CC1
inactive: inhibition [2] 27% | inhibition [3] -3% | outcome [5] | outcome [6] | outcome [7] | outcome [8]
active: growth inhibition [1] 75% | growth inhibition [4] 99%

CCN(CC)Cc1cc(NC(=O)c2ccccc2O)ccc1Oc1ccc(Cl)cc1
inactive: inhibition [2] 32% | inhibition [3] 3% | outcome [5] | outcome [6] | outcome [7] | outcome [8]
active: growth inhibition [1] 88% | growth inhibition [4] 98%

CC(C)(C)c1ccc(NC(=O)c2ccc(CN3CCCN(Cc4cccc(F)c4)CC3)cc2)cc1
inactive: growth inhibition [1] 8% | inhibition [3] -2% | outcome [5] | outcome [6] | outcome [7] | outcome [8]
active: inhibition [2] 51% | growth inhibition [4] 90%

Fc1cccc(Cl)c1-c1nc(NCCC(c2ccccc2)c2ccccc2)no1
active: growth inhibition [1] 87% | growth inhibition [4] 99%
inactive: inhibition [2] 4% | inhibition [3] -3% | outcome [5] | outcome [6] | outcome [7] | outcome [8]

CSc1cccc(Nc2nc3ccc(S(=O)(=O)NCC(C)C)cc3n2C(C)C(C)C)c1 (stereo not given)
active: growth inhibition [1] 91% | growth inhibition [4] 93%
inactive: inhibition [2] 3% | inhibition [3] -2% | outcome [5] | outcome [6] | outcome [7] | outcome [8]

CC1(C)N=C(N)N=C(N)N1OCCCOc1ccc(N)cc1
inactive: inhibition [3] 1% | outcome [5] | outcome [6] | outcome [7] | outcome [8]
active: growth inhibition [1] 95% | inhibition [2] 66% | growth inhibition [4] 96%

Cc1ccc(S(=O)(=O)c2nc(S(=O)(=O)c3ccccc3)sc2NCC2CCCO2)cc1 (stereo not given)
inactive: growth inhibition [1] 17% | inhibition [2] 4% | inhibition [3] 0% | outcome [5] | outcome [6] | outcome [7] | outcome [8]
active: growth inhibition [4] 88%

Cc1ccccc1C1CCN(C2CCC(NC(=O)/C=C/c3ccc(C(F)(F)F)cc3)CC2)CC1 (stereo not given)
active: inhibition [2] 64% | growth inhibition [4] 95%
inactive: growth inhibition [1] 19% | inhibition [3] -3% | outcome [5] | outcome [6] | outcome [7] | outcome [8]

CC(CN1CCN(C)CC1)C(=O)Nc1cccc(-c2ccc(-c3nc4ccc(F)cc4[nH]3)cc2)c1 (stereo not given)
inactive: inhibition [2] 10% | inhibition [3] 1% | outcome [5] | outcome [6] | outcome [7] | outcome [8]
active: growth inhibition [1] 98% | growth inhibition [4] 101%

Cc1cc(NC(=O)c2ccco2)ccc1OC1CCN(Cc2ccc(C#N)cc2)CC1
inactive: inhibition [2] 2% | inhibition [3] -1% | outcome [5] | outcome [6] | outcome [7] | outcome [8]
active: growth inhibition [1] 89% | growth inhibition [4] 92%

CCOc1cc(C(=O)NCc2ccc(Cl)c(Cl)c2)ccc1-c1nc2ccc(Cl)cc2[nH]1
active: growth inhibition [4] 97%
inactive: growth inhibition [1] 4% | inhibition [2] 10% | inhibition [3] -2% | outcome [5] | outcome [6] | outcome [7] | outcome [8]

CCOc1ccc(-c2nonc2NC(=O)c2ccco2)cc1OCC
inactive: inhibition [2] 3% | inhibition [3] -1% | outcome [5] | outcome [6] | outcome [7] | outcome [8]
active: growth inhibition [1] 77% | growth inhibition [4] 97%

C=CCOc1cccc2c1CCN(CCN1CCC(NC(=O)c3ccc(-c4ccc(Cl)cc4)cc3)CC1)C2
active: growth inhibition [4] 93%
inactive: growth inhibition [1] 22% | inhibition [2] 35% | inhibition [3] -2% | outcome [5] | outcome [6] | outcome [7] | outcome [8]

OCCN1CCN(c2ccc(Nc3ccnc4cc5ccccc5cc34)cc2)CC1
active: growth inhibition [1] 100% | inhibition [2] 98% | growth inhibition [4] 100%
inactive: inhibition [3] -1% | outcome [5] | outcome [6] | outcome [7] | outcome [8]

CCCCCCN1CCC(NCc2ccc(Cl)cc2)CC1
active: growth inhibition [4] 98%
inactive: growth inhibition [1] 9% | inhibition [2] 19% | inhibition [3] -7% | outcome [5] | outcome [6] | outcome [7] | outcome [8]

O=C(/C=C/c1ccc(Cl)c(Cl)c1)NCCCCCN1CCCC(CNC(=O)Nc2ccc(Oc3ccccc3)cc2)C1 (stereo not given)
inactive: growth inhibition [1] 6% | inhibition [2] 26% | inhibition [3] -2% | outcome [5] | outcome [6] | outcome [7] | outcome [8]
active: growth inhibition [4] 99%

COC(=O)Cn1c2ccccc2c2c(N)c(C(=O)OC)c(C)nc21
inactive: growth inhibition [1] 1% | inhibition [2] 0% | inhibition [3] 4% | outcome [5] | outcome [6] | outcome [7] | outcome [8]
active: growth inhibition [4] 93%

NCCCNc1ccnc2cc(Cl)ccc12
inactive: growth inhibition [1] 25% | inhibition [2] 14% | inhibition [3] 0% | outcome [5] | outcome [6] | outcome [7] | outcome [8]
active: growth inhibition [4] 101%

CCOC(=O)c1ccc(-n2c(C)cc(C=C3SC(=Nc4ccccc4)N(C4CCCC4)C3=O)c2C)cc1
active: growth inhibition [1] 61% | growth inhibition [4] 98%
inactive: inhibition [2] 2% | inhibition [3] 0% | outcome [5] | outcome [6] | outcome [7] | outcome [8]

CC[C@H]1CN2CCc3cc(OC)c(OC)cc3[C@@H]2C[C@@H]1CC1=NCCc2c1[nH]c1ccc(OCc3ccccc3)cc21
active: growth inhibition [1] 89% | inhibition [2] 57% | growth inhibition [4] 101%
inactive: inhibition [3] -2% | outcome [5] | outcome [6] | outcome [7] | outcome [8]

CCNc1nc(OCC(F)(F)F)nc(N(c2ccccc2)c2ccccc2)n1
inactive: inhibition [2] 5% | inhibition [3] 1% | outcome [5] | outcome [6] | outcome [7] | outcome [8]
active: growth inhibition [1] 83% | growth inhibition [4] 100%

O=c1[nH]ccc2nc(N[C@@H]3CCNC3)nc(Nc3cccc(S(=O)(=O)N4CCOCC4)c3)c12
inactive: inhibition [2] 0% | inhibition [3] 4% | outcome [5] | outcome [6] | outcome [7] | outcome [8]
active: growth inhibition [1] 98% | growth inhibition [4] 90%

CCN(C)c1cc(C(=O)N[C@@H](Cc2ccccc2)[C@H](O)CNC(C)(C)c2cccc(OC)c2)cc(N2CCCC2=O)c1
active: growth inhibition [1] 81% | growth inhibition [4] 100%
inactive: inhibition [2] -1% | inhibition [3] 1% | outcome [5] | outcome [6] | outcome [7] | outcome [8]

COC(=O)c1cc(C(=O)CN(Cc2ccccc2)C(C)C)ccc1O
inactive: growth inhibition [1] -1% | inhibition [2] 7% | inhibition [3] -2% | outcome [5] | outcome [6] | outcome [7] | outcome [8]
active: growth inhibition [4] 97%
